Several values for one entry are separate records, joined by “and”; a condition that tells them apart may be missing. Identical values can stand only once. Inconclusive results are not listed. Where a call stands in place of a potency, no number is given. Some structures have more than one record in an assay (separate samples or runs), and their calls can disagree. Activity calls are given as the source filed them. The call rests on the fitted dose curve; in most records, active means well fitted curve in the direction sought with a large enough effect in the repeat runs; inconclusive means weak or mixed curves; inactive means no such curve, though single readings can be large; an effect the other way counts as inactive or inconclusive.
What was measured:
[1] = biological target: Cytochrome P450 2C9 (Homo sapiens) (UniProt P11712); assay: Cytochrome P450 Family 2 Subfamily C Member 9 (CYP2C9) small molecule antagonists: luciferase reporter qHTS assay (AID 1671198)
Procedure, shortened: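 P450-Glo proluciferin substrate with CYP2C9 enzyme; 10 min RT preincubation, then NADPH regeneration 1 h at 37C; luciferin detection reagent 20 min RT, luminescence in relative luminescence units.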

[2] = biological target: Cytochrome P450 1A2 (Homo sapiens) (UniProt P05177); assay: Cytochrome P450 Family 1 Subfamily A Member 2 (CYP1A2) small molecule antagonists: luciferase reporter qHTS assay (AID 1671199)
Procedure, shortened: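 Steps: enzyme-substrate mix dispensed; test compounds and furafylline control pinned in; 10 min room temperature; NADPH regeneration solution added, 1 h; reaction stopped with luciferin detection reagent; luminescence read after 20 min.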

[3] = biological target: Voltage-gated inwardly rectifying potassium channel KCNH2 (Homo sapiens) (UniProt Q12809); assay: Human Ether-a-go-go-Related Gene (hERG) channel small molecule antagonists: fluorescence cell-based qHTS assay (AID 1671200)
Procedure, shortened: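 In this thallium-flux screen, overnight-cultured U2OS cells bearing the channel are dye-loaded in darkness for an hour, rested 10 min at room temperature, and then monitored kinetically at 480/540 nm for two minutes post-stimulus.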

[4] = biological target: Cytochrome P450 3A4 (Homo sapiens) (UniProt P08684); assay: Cytochrome P450 Family 3 Subfamily A Member 4 (CYP3A4) small molecule antagonists: luciferase reporter qHTS assay (AID 1671201)
Procedure, shortened: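 CYP3A4 activity was followed with a P450-Glo proluciferin substrate. Test compounds in DMSO were preincubated 10 min; NADPH regeneration then ran 1 h, and light output was read 20 min after detection reagent.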
Further: nearly all actives have a fitted effect of over 50% in size.
Potency means the concentration at half of the fitted maximal effect.

Sequence of Voltage-gated inwardly rectifying potassium channel KCNH2 (Homo sapiens) (Q12809 whole entry, looked up): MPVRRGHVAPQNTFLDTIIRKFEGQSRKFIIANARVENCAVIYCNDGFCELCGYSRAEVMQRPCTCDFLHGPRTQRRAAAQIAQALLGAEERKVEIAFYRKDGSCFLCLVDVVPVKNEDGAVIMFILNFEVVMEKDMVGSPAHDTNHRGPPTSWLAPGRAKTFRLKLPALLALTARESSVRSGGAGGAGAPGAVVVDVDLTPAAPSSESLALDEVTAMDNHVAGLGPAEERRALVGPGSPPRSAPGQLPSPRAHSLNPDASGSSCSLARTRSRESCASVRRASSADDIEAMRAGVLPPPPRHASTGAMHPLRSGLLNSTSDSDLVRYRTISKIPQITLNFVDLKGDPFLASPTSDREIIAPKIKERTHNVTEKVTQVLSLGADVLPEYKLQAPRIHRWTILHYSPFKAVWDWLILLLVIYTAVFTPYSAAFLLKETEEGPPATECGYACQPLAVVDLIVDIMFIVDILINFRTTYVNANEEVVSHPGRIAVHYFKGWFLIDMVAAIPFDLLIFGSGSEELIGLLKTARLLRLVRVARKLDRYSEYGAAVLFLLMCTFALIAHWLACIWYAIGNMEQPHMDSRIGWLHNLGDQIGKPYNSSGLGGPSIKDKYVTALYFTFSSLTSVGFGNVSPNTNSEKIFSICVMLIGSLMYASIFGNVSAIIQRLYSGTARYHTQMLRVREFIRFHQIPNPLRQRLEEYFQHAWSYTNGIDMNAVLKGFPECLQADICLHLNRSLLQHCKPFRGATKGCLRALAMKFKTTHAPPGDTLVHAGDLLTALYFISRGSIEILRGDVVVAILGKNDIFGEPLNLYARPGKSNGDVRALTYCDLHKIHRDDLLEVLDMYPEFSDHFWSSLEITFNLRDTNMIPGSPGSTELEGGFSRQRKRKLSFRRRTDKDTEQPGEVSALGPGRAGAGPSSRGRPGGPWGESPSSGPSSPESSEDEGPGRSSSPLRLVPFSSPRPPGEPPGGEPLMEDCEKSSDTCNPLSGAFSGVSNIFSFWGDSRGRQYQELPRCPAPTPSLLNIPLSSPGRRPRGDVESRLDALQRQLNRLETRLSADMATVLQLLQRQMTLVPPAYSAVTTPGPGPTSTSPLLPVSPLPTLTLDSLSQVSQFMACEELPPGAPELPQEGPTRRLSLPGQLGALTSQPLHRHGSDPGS
Sequence of Cytochrome P450 2C9 (Homo sapiens) (P11712 whole entry, looked up): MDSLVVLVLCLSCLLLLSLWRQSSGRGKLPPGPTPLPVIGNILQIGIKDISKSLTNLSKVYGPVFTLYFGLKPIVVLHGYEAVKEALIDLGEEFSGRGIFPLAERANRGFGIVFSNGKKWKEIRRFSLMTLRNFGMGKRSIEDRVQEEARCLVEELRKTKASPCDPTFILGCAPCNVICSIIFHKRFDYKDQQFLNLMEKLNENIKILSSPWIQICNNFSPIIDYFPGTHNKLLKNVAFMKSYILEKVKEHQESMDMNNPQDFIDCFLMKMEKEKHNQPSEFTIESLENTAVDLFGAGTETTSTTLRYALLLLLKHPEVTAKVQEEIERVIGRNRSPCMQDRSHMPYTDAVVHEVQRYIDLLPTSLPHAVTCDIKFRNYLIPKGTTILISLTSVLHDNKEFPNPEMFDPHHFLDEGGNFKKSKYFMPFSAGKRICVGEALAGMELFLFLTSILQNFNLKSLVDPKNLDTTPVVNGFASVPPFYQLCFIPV
Sequence of Cytochrome P450 3A4 (Homo sapiens) (P08684 whole entry, looked up): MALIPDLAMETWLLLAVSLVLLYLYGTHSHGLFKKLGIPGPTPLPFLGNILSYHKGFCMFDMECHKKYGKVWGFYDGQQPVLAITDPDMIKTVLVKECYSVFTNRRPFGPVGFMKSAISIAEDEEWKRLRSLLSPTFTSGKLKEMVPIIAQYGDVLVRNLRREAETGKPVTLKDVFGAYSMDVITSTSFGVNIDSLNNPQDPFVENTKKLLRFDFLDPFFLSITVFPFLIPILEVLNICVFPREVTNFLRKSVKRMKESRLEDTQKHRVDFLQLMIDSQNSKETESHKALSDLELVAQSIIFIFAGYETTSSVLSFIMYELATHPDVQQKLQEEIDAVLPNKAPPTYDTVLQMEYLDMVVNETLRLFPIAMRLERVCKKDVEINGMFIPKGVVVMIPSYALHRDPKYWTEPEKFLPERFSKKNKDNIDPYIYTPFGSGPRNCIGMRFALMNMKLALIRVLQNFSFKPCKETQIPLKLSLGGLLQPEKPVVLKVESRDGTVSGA
Sequence of Cytochrome P450 1A2 (Homo sapiens) (P05177 whole entry, looked up): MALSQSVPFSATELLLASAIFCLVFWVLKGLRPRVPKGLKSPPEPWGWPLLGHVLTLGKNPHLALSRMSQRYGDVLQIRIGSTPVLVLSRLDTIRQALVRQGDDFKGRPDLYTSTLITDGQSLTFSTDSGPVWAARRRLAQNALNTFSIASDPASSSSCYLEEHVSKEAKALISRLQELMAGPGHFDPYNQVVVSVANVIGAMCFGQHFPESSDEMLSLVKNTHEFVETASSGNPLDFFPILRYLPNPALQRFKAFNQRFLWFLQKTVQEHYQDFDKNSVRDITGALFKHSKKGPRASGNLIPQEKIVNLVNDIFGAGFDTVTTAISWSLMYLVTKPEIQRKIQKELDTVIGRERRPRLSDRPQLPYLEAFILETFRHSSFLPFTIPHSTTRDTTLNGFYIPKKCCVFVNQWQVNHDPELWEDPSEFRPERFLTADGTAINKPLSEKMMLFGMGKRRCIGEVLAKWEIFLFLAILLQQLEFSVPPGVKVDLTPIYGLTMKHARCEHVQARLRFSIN

Row | SMILES | Potency [1] | Potency [2] | Potency [3] | Potency [4]
1 | O=S(=O)(O)c1ccc2nc(-c3ccccc3)[nH]c2c1 | 33.9 µM (active) and 19.5 µM (active) | 26.9 µM (active) and 19.5 µM (active) | inactive | –
2 | Cc1cccc(O)c1C | inactive | 46.1 µM (active) | inactive | inactive
3 | O=C1OC2(c3ccc(O)cc3Oc3cc(O)ccc32)c2ccccc21 | 11.2 µM (active) | inactive | 15.5 µM (active) and inactive | inactive
4 | CCCNC(C)C(=O)Nc1ccccc1C (configuration not stated) | inactive | inactive | inactive | inactive
5 | O=C1Nc2ccccc2C1(c1ccc(O)cc1)c1ccc(O)cc1 | 6.33 µM (active) and 3.89 µM (active) | inactive | inactive | –
6 | CCN(CC)c1ccc2c(C)cc(=O)oc2c1 | inactive | 2.02 µM (active) and 2.83 µM (active) | inactive | 20.2 µM (active) and 31.7 µM (active)
7 | C=C(C)C(=O)O | inactive | inactive | inactive | inactive
8 | CC(C)(c1ccccc1)c1ccc(Nc2ccc(C(C)(C)c3ccccc3)cc2)cc1 | 3.55 µM (active) and 5.64 µM (active) | inactive | inactive | –
9 | Cc1c(O)cccc1C(=O)N[C@@H](CSc1ccccc1)[C@H](O)CN1C[C@H]2CCCC[C@H]2C[C@H]1C(=O)NC(C)(C)C | 19.5 µM (active) and 24.5 µM (active) | inactive | inactive | –
10 | Nc1nc2ccccc2[nH]1 | inactive | inactive | inactive | inactive
11 | C#CC(C)(CC)OC(=O)c1ccccc1C(=O)O (configuration not stated) | inactive | inactive | inactive | inactive
12 | CC1=C(C=O)C(C)(C)CC=C1 | inactive | inactive | inactive | –
13 | CC[C@H]1CN2CCc3cc(OC)c(OC)cc3[C@@H]2C[C@@H]1C[C@H]1NCCc2cc(OC)c(OC)cc21 | inactive | inactive | – | –
14 | Cc1cc(C(C)(C)C)c(O)c(C(C)(C)C)c1 | 35.7 µM (active) and inactive | inactive | inactive | inactive
15 | CC(=O)N[C@@H](CS)C(=O)O | inactive | inactive | inactive | inactive
16 | CC(C(O)c1ccc(O)cc1)N1CCC(Cc2ccccc2)CC1 (configuration not stated) | inactive | inactive | 6.01 µM (active) | inactive
17 | CC(C)(C)NCC(O)COc1ccccc1OCC1CCCO1 (configuration not stated) | inactive | inactive | inactive | inactive
18 | O=C(O)Cn1cnnn1 | inactive | inactive | inactive | inactive
19 | CC(C)CCOC(=O)c1ccc(N(C)C)cc1 | 8.71 µM (active) | 2.88 µM (active) | inactive | inactive
20 | COc1nc(C)nc(Cl)c1NC1=NCCN1 | inactive | inactive | inactive | inactive
21 | CCCCCC(=O)O[C@]1(C(C)=O)CC[C@H]2[C@@H]3CCC4=CC(=O)CC[C@]4(C)[C@H]3CC[C@@]21C | 7.91 µM (active) and 11 µM (active) | inactive | 19.4 µM (active) | –
22 | CC1COc2c(N3CCN(C)CC3)c(F)cc3c(=O)c(C(=O)O)cn1c23 (configuration not stated) | inactive | inactive | inactive | –
23 | CCOC(=O)C(C)C(C)=O (configuration not stated) | inactive | 35.8 µM (active) | inactive | inactive

Row | SMILES | Potency [1] | Potency [2] | Potency [3] | Potency [4]
24 | Cc1ccc(-c2cc(C(F)(F)F)nn2-c2ccc(S(N)(=O)=O)cc2)cc1 | 12.6 µM (active) and 11.2 µM (active) and 8.71 µM (active) | inactive | – | –
25 | NCCCCCC(=O)O | inactive | inactive | inactive | inactive
26 | CCN(CC)C(=S)SSC(=S)N(CC)CC | 6.33 µM (active) and 4.21 µM (active) and 4.36 µM (active) | 31.7 µM (active) and 21.3 µM (active) and 6.45 µM (active) | 41 µM (active) and inactive | –
27 | C=CS(=O)(=O)O | inactive | inactive | inactive | –
28 | C/C=C/c1ccc(OCC)c(O)c1 | 35.6 µM (active) and 28.3 µM (active) | 7.1 µM (active) and 7.96 µM (active) | inactive | –
29 | NC(N)=NC(=O)Cc1c(Cl)cccc1Cl | inactive | inactive | inactive | –
30 | Cc1scc2c1N(C(=O)CN1CCN(C)CC1)c1ccccc1NC2=O | inactive | inactive | inactive | –
31 | NNCCc1ccccc1 | 25.3 µM (active) and 17.4 µM (active) | 11.3 µM (active) and 17.4 µM (active) | inactive | –
32 | O=C(O[C@@H]1Cc2c(O)cc(O)cc2O[C@@H]1c1cc(O)c(O)c(O)c1)c1cc(O)c(O)c(O)c1 | 40 µM (active) and 27.2 µM (active) | inactive | inactive | 35.7 µM (active) and 48.5 µM (active)
33 | CCn1c2ccccc2c2cc(N)ccc21 | 12.5 µM (active) and 31.7 µM (active) and 28.3 µM (active) | 626 nM (active) and 2.24 µM (active) and 5.03 µM (active) | inactive | 1.77 µM (active) and 5.64 µM (active) and 31.7 µM (active)
34 | Cc1cc(OCCOCC[N+](C)(C)Cc2ccccc2)ccc1C(C)(C)CC(C)(C)C | 62.9 µM (active) | inactive | 688 nM (active) and 756 nM (active) | inactive
35 | CCCCC(CC)COC(=O)CC(C(=O)OCC(CC)CCCC)S(=O)(=O)O (configuration not stated) | 15.3 µM (active) and 12.6 µM (active) | 63.3 µM (active) | inactive | –
36 | CC(C)CCOCc1ccccc1 | inactive | – | inactive | inactive
37 | CCC(CO)(CO)COCC(CC)(CO)CO | – | inactive | inactive | inactive
38 | CC(=O)CC(=O)Nc1ccc2[nH]c(=O)[nH]c2c1 | – | 39.9 µM (active) | inactive | inactive
39 | CCCCCCCCCCCCCC[P+](CCCC)(CCCC)CCCC | – | 70.6 µM (active) and 79.6 µM (active) | 194 nM (active) and 275 nM (active) | inactive
40 | COc1ccc(Cc2cnc(N)nc2N)cc1OC | – | inactive | inactive | inactive
41 | CCC(C)(Oc1ccc(C2(c3ccc(OC(C)(CC)C(=O)O)cc3)CCCCC2)cc1)C(=O)O (configuration not stated) | – | inactive | inactive | inactive
42 | CCc1cc(C(C)(C)C)c(O)c(C(C)(C)C)c1 | – | inactive | inactive | inactive
43 | CO[Si](OC)(OC)c1ccccc1 | inactive | – | inactive | –
44 | C=C(C)C1CC=C(C)C(OC(C)=O)C1 (configuration not stated) | – | inactive | inactive | inactive
45 | CN1C(=O)c2ccc([N+](=O)[O-])cc2C1=O | – | 20 µM (active) | inactive | 39.9 µM (active)
46 | CCCCOCCOC(=O)c1ccccc1C(=O)OCCOCCCC | – | 19.6 µM (active) and 15.9 µM (active) | inactive | 12.4 µM (active) and 17.8 µM (active)

Row | SMILES | Potency [1] | Potency [2] | Potency [3] | Potency [4]
47 | Oc1ccc(Cl)cc1Cc1cc(Cl)ccc1O | – | 36.2 µM (active) and 39.9 µM (active) and 15.5 µM (active) | inactive | –
48 | CN(C)c1ccc(C(=C2C=CC(=[N+](C)C)C=C2)c2ccccc2)cc1 | – | 15.9 µM (active) and 13.8 µM (active) | 4.25 µM (active) [middle of 4 runs] | –
49 | COC(c1ccccc1)(c1ccccc1)[C@H](Oc1nc(C)cc(C)n1)C(=O)O | – | 17.4 µM (active) | inactive | –
50 | [Cl][In]([Cl])[Cl] | – | 37.7 µM (active) | inactive | inactive
51 | Oc1c(Cl)cc(Cl)cc1Sc1cc(Cl)cc(Cl)c1O | – | 72.2 µM (active) and inactive | inactive | inactive
52 | CC1=CC(=O)c2ccccc2C1=O | – | 1.78 µM (active) and 2.75 µM (active) | 3.89 µM (active) and 7.56 µM (active) | –
53 | CC1COC(=O)O1 (configuration not stated) | – | inactive | inactive | inactive
54 | O=C(O)c1cccc(C(=O)O)c1 | inactive | – | inactive | inactive
55 | c1ccc2cc3c(ccc4ccccc43)cc2c1 | – | 897 nM (active) and 894 nM (active) | inactive | inactive
56 | O=C(Cl)c1cccc(C(=O)Cl)c1 | – | inactive | inactive | inactive
57 | Cc1cccc2n[nH]nc12 | inactive | – | inactive | inactive
58 | CC(=O)OCC1=C(C(=O)O)N2C(=O)[C@@H](NC(=O)Cc3cccs3)[C@H]2SC1 | – | inactive | inactive | inactive
59 | CCCCC/C=C/CC1CC(=O)OC1=O (configuration not stated) | – | 28.3 µM (active) | inactive | inactive
60 | COC(=O)[C@H]1[C@H]2C[C@@H]3c4[nH]c5cc(OC)ccc5c4CCN3C[C@H]2C[C@@H](OC(=O)c2cc(OC)c(OC)c(OC)c2)[C@@H]1OC | – | 32.6 µM (active) and inactive | 3.46 µM (active) and 6.34 µM (active) and 10.7 µM (active) | –
61 | c1cnc2cc3c(cc2n1)C1CNCC3C1 | – | inactive | inactive | –
62 | O=C(O)CP(=O)(O)O | inactive | – | inactive | inactive
63 | Nc1ccc(O)cc1 | 26.2 µM (active) and 34.7 µM (active) | – | inactive | 37 µM (active)
64 | CCC[C@H](N[C@@H](C)C(=O)N1[C@H](C(=O)O)C[C@@H]2CCCC[C@@H]21)C(=O)OCC | – | 17.4 µM (active) and inactive | inactive | inactive
65 | Cc1ccc(S(=O)(=O)Oc2ccc(N=Nc3ccc(-c4ccc(N=Nc5c(O)ccc6cc(S(=O)(=O)O)cc(S(=O)(=O)O)c56)c(C)c4)cc3C)cc2)cc1 | – | 56.6 µM (active) and 23.2 µM (active) | inactive | –
66 | CCCCCCC(O)CCCCCCCCCCC(=O)O (configuration not stated) | – | inactive | inactive | inactive
67 | CCCCCCCCCCCC[N+](C)(C)C | – | inactive | 21.9 µM (active) | inactive
68 | CC(=O)O[C@]1(C(C)=O)CC[C@H]2[C@@H]3C[C@H](C)C4=CC(=O)CC[C@]4(C)[C@H]3CC[C@@]21C | – | inactive | inactive | –

Source: PubChem BioAssay (Tox21)
